Assay results: PubChem BioAssay AID1159506 (National Center for Advancing Translational Sciences (NCATS), 2015)
In all, about 59,000 sequences were measured (the read-out: median about -0.00055, lowest 2% from about -2 on). The sample as a whole holds a higher share of the lowest values than the screen did.

Experiment: Identification of proteins required for the processing of the EWS-FLI1 nascent transcript;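 note: robust z of luciferase light less the median z of siRNAs with the same seed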
Conditions: TC32 Ewing sarcoma NR0B1-luc vs CMV-luc (EWS-FLI1 target promoter against control promoter), 48 h; screened at 20 nM (by protocol)
How it was run: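 TC32 Ewing sarcoma cells carrying NR0B1-promoter or CMV-promoter luciferase reporters were reverse-transfected with single siRNAs at 20 nM, three per gene genome-wide. Luminescence was read after 48 h and normalized to non-targeting controls.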

Going from UCAGGUUCUUCCGUAGCUG against PHF21A to AAAGACUCCAUAUAGACGG against ROR1, the seed-corrected z-score falls from -0.312 to -0.522.

First: AUCAAUGACAUAAUCGCUG against SHANK3
Second: AGUGGAGUUAGAUAGUUGG against KDM6A
The seed-corrected z-score of the first is higher: -0.601 for the first, -4.37 for the second.

Compared with UACCACAUUACACUCGUCU against NPM3, UUGUUGUCCAUAAUUGUCC against RNF8 is higher in seed-corrected z-score: 0.156 for the first, 1.95 for the second.

Going from UCCGGAUAUACUGUGCUUC against PCMTD2 to UUUGGGCCUGCUGAAAUUG against RNF148, the seed-corrected z-score rises from 0.0601 to 0.493.

Going from AACUGUCUUGUUGCUCUUG against NFKBID to AAGAUAGUCAAGCAUGUGC against ELMO3, the seed-corrected z-score rises from -0.0314 to 0.733.

Compared with UGUUGUCGCAGUGAGGAGC against KIAA0141, UUUGGUGACUGGACCGUUC against TRIM24 is higher in seed-corrected z-score: -2 for the first, -0.553 for the second.

Compared with UUGACAGCAAUCACAGUGG against AWAT2, UCAGCUCGGAUUUCACGGC against SHISA7 is lower in seed-corrected z-score: 0.583 for the first, 0.404 for the second.

First: UUAAGUUGAUCUGUACUGC against FAM117B
Second: CAGCCAUCUAGGAUGAGCC against RPL10P8
The seed-corrected z-score of the first is higher: -0.0872 for the first, -0.668 for the second.

First: UGGUUUUAGAGGAAUAGGG against SLC51A
Second: UAGGAAACCAAGCACAUCU against SH3BGRL
The seed-corrected z-score of the first is lower: -0.953 for the first, 1.88 for the second.

First: AUAGCCUCCAGUCCAAUUG against TM2D3
Second: UUGGUGGUGAACAUAGGGA against TAL1
The seed-corrected z-score of the first is lower: -2.03 for the first, -0.201 for the second.

First: UAGGUUGGAGAAUUGUUCC against T
Second: UGUUGUAGGAAUAGCCUGG against PITX2
The seed-corrected z-score of the first is higher: -0.372 for the first, -2.28 for the second.

Compared with UGGUCAUUUGGUAUGAGGC against CAPRIN2, UUCUUGAGAAGCAGGUUCU against STAT6 is lower in seed-corrected z-score: 0.0796 for the first, -0.716 for the second.

Going from UGAUCCAUGGGUUCGAUCC against ROCK2 to AAAAUAGAGGUCACCAUAC against C1orf35, the seed-corrected z-score rises from -0.007 to 0.456.

First: UGAGAAUUAUGAUCACUGC against SLC7A1
Second: UUUGUGCUUAACUGGCUGG against RPL12
The seed-corrected z-score of the first is higher: -0.0797 for the first, -2.56 for the second.

First: GCCGCGUACUUGUUGUUGC against IGLL1
Second: UCCUGCUACAUUUACAUCG against FERMT1
The seed-corrected z-score of the first is higher: 0.951 for the first, -3.31 for the second.

First: AAACUGAGAAACAUCAAGG against ZNF433
Second: UGUCAUCCCAUCAAUGACU against PPIC
The seed-corrected z-score of the first is lower: -1.01 for the first, -0.679 for the second.

First: UUUAAGGCAUCAUCUAGAC against DHFR
Second: UUCGAUGAAGAAACUCUGC against DOCK11
The seed-corrected z-score of the first is lower: -0.615 for the first, 0.27 for the second.

Compared with UGCGUUUUUAAGCAUGUGC against RPL17, UUUUGUGCCUUCGUUAACC against ADAM9 is higher in seed-corrected z-score: -2.46 for the first, -0.742 for the second.

Compared with UUUCUGUCCAGCAUAUGUA against SSU72, UCUCUUCAGAGCGUGCACC against ANKRD54 is higher in seed-corrected z-score: -0.804 for the first, -0.161 for the second.

Going from UUAGCUCCAAGUCUUGCAG against HDLBP to UACUGGUCCACGGAGAUUU against CSPG4, the seed-corrected z-score falls from 0.263 to 0.0797.

Compared with CUUCAUAGUGGUGUCCACG against MUC3B, UUCGUUUCGUCUCUUCUAG against ESCO1 is higher in seed-corrected z-score: -0.292 for the first, 1.44 for the second.

First: ACCGUUAAAACAAGCUUCG against NBAS
Second: UUCGCUGAAAAGAAACUGG against PHRF1
The seed-corrected z-score of the first is higher: 0.0519 for the first, -0.139 for the second.

First: UUUAAGCAACCGUCGUUGG against RPS23P8
Second: AAUCUAUAACUCUUUGACC against MKKS
The seed-corrected z-score of the first is lower: -9.97 for the first, -0.508 for the second.

Going from UGAUGGUCAACUUGAUGCC against LCK to UGCAUUCCCACCAAUGUUG against EIF2B2, the seed-corrected z-score rises from -4.01 to -0.2.

Compared with UCAGAGCGAUUUUCAGUAC against KCTD21, UAUGUUGUCACUAGUCAGC against PNPLA7 is lower in seed-corrected z-score: 0.306 for the first, -0.38 for the second.

Going from UUCUGCAAAGCGCCACAGG against SLC22A31 to UUCUGAGUAAUCUACAAUG against RHOT1, the seed-corrected z-score rises from -2.24 to 0.1.

Compared with AACCGUGUAACCAUAGCUC against GABRQ, AAUAGUACCACCAAAGCAC against ELOVL2 is lower in seed-corrected z-score: 0.126 for the first, -0.0356 for the second.

First: UAUCUCCUCAGCUAAUUCG against SLC17A8
Second: UUCGUUAGUUGUUCUAGGC against RB1CC1
The seed-corrected z-score of the first is higher: 0.0229 for the first, -2.96 for the second.

Going from UCUGUGUAGCUCGGACACC against OR7E24 to AAUGAAUCAAAUGUAACGG against PNPT1, the seed-corrected z-score rises from -0.966 to -0.376.

Compared with UUUUCAAACAGGUAACAGC against ATM, UUUUGAGCCUCAGCACUCC against RGL3 is lower in seed-corrected z-score: 0.359 for the first, -0.0402 for the second.

First: UCCAGUUUUCGGAUCUUCC against MRPL40
Second: UCUCGUUCAGUUAUCUGCC against HECW2
The seed-corrected z-score of the first is lower: -2.5 for the first, 0.826 for the second.

Compared with UAGAGUUCCAGCUAGGGUG against CTRL, UUCUUGUACUGCACCAUCU against PHLDA1 is higher in seed-corrected z-score: -0.507 for the first, 2.51 for the second.

Going from UUAGUUCCAUUUCCUACUC against TEX38 to UGUGCAUGCACAGAGAAGC against NFE4, the seed-corrected z-score falls from -0.404 to -1.58.

Going from AAACUUAUACUUCUGGUAC against VBP1 to AGGAGACUCAGCUUGAUCC against SPATA45, the seed-corrected z-score falls from -0.149 to -2.01.

Compared with AACCAGUUAGAUUAUACGC against ATRNL1, UUGUAUCCAAAGAUGAUUC against PLXDC2 is higher in seed-corrected z-score: -0.225 for the first, -0.0677 for the second.

Compared with AGGCUGAUGACUCCUAUCC against SSTR3, UCAUAGGACCAGUCAAUGC against CPA2 is lower in seed-corrected z-score: 0.317 for the first, 0.13 for the second.

Compared with UCCCGUUCAAUCUCCCACC against RNF113B, UCCAUGGUACUUCUUAUGC against TMEM127 is lower in seed-corrected z-score: -0.595 for the first, -2.9 for the second.

Going from UUGGGAGCGAUAACACGAC against C19orf53 to AGAUCUACUAGUUCUUGUG against LRCH1, the seed-corrected z-score rises from -0.418 to 0.758.

Compared with ACAGUGGUGAACGUGAUGC against JPX, UUGGUAGUAGAUCAUAUGC against STXBP3 is higher in seed-corrected z-score: -2.26 for the first, -0.0771 for the second.

First: UUUUCUUGCGUUUAUGUGG against C11orf57
Second: AGUGAUGAAAGCAAAGUAG against KCNK16
The seed-corrected z-score of the first is lower: 0.448 for the first, 0.908 for the second.

Compared with UUUCAUCUCACCUUUAUUG against RPL23P5, UUCUGAUCCUGGAUGUUGC against R3HDM1 is higher in seed-corrected z-score: -2.17 for the first, 0.205 for the second.

Going from AGACGUUCCAUUCAUAUCU against RBMY1F to AUGGUCUUCACUCUUGUGC against CCR9, the seed-corrected z-score falls from 0.399 to -3.14.

First: UGUGUUUAACCAGAGAUCC against RXRG
Second: UGACCGUUUCGGAUGAUGG against ATP2B4
The seed-corrected z-score of the first is higher: 0.625 for the first, 0.168 for the second.

First: UAGCUGUCGAACACCCAGG against PDDC1
Second: UCAGUUUGCAAUUAGGCAG against LOC113230
The seed-corrected z-score of the first is higher: 1.63 for the first, 0.933 for the second.

First: UACCAGCUCACUGACAUGG against OR8B4
Second: UGCAUGACAAACAAAUUCC against GATAD1
The seed-corrected z-score of the first is lower: 0.0124 for the first, 0.136 for the second.

First: UCCAGUUGUAGUUCGGCAG against KISS1
Second: UCAGGUUGAUGAAAUGGGC against PRDM15
The seed-corrected z-score of the first is lower: -2.32 for the first, -0.519 for the second.

Going from UGAGCACAGAAAGUGGACC against SNRPD2P1 to ACAUCCUUAAGAAAUAUGG against PLEKHA2, the seed-corrected z-score falls from -0.553 to -0.563.

First: AAAGCGUAGAAAAUAUCCC against DNAH5
Second: UCAGUAUGAAGAGCAACAG against MCM2
The seed-corrected z-score of the first is higher: -0.0906 for the first, -0.317 for the second.

First: UACCUCUUAAUAAGAUCUG against ATP8A2
Second: UUUCGGAAAUCUAGGCUGG against KANSL1
The seed-corrected z-score of the first is lower: 0.0625 for the first, 1.62 for the second.

Going from UUGAUAUAAACUCUGACAC against PDE4D to UCGUCUUCGCUUUAUAUCC against EFR3A, the seed-corrected z-score falls from 0.567 to -3.4.

First: AUCGGUAGCAGUGAACAUG against LPP
Second: UAUAUUAGCGGUAACGGUG against RPL15P3
The seed-corrected z-score of the first is higher: -0.942 for the first, -2.66 for the second.

Compared with UCUGUUACAAUUGUUCCAC against ETF1, UUUCUCAUCAAAGAACUCC against PPP2R1A is higher in seed-corrected z-score: -0.812 for the first, -0.546 for the second.

Going from AAGCUUUAUACUUUCCACC against OR7G3 to AUUCGAACAACAUUUCUUC against ANOS1, the seed-corrected z-score falls from -0.496 to -0.592.

First: UCUCGAACCUGGAGAAUGC against FAM109B
Second: UGUGCACUAAUGCGAAUCG against MYO5C
The seed-corrected z-score of the first is higher: 0.134 for the first, -0.13 for the second.

Compared with UCUGCUUUGUCUCUCAGCC against FAM92A1, UUCUGGAUGUGGUAGGGCC against ACSBG1 is higher in seed-corrected z-score: -2.84 for the first, 0.963 for the second.

First: UCUGUUCGAAAGUCAAAGC against SRBD1
Second: UGAGUUGCAGUCCUCCACG against C9orf173
The seed-corrected z-score of the first is higher: -0.955 for the first, -2.17 for the second.

Compared with UUCGUAAUAAAGGAUCCAG against NF1, UAUGCGCAGAUGUUACUCG against PAICS is lower in seed-corrected z-score: 0.124 for the first, 0.0926 for the second.

First: UUCACUUUCAGAUCGGGAC against C18orf25
Second: UUUAAGUCAAAUCUUGUCC against WTIP
The seed-corrected z-score of the first is lower: -1.35 for the first, -0.633 for the second.

First: UAUUUACCAGGCUCUGUGG against FAM47A
Second: UGCUGCAUGACAUCCACCC against SORBS3
The seed-corrected z-score of the first is lower: 0.667 for the first, 0.835 for the second.

Compared with AGGGUAGAAAGAGUCGUCC against ANKRD33B, UUUUCGAUCAUCACCACAC against YWHAQ is higher in seed-corrected z-score: -2.3 for the first, -0.216 for the second.

Compared with UUGGAGUUCAGGAUCCUCU against MYO19, UCGGUUGAAACAUUUGUGG against IPO11 is higher in seed-corrected z-score: 0.563 for the first, 0.941 for the second.

Going from UAUGUAACUUUGAUGAGAG against CEACAM22P to AUCCUUGUACAUGCAGUCC against ELL, the seed-corrected z-score falls from 0.0194 to -2.16.

First: AUAAAACUCAUCUGAGUCC against CYP11B2
Second: AAAGCUAACAUAUUGUAGU against MSGN1
The seed-corrected z-score of the first is higher: 0.754 for the first, -0.0625 for the second.

Going from UUUCCGAUAGAUUGACUGC against SMPX to UUUCAUCUCAUCGAGGAAG against LDOC1, the seed-corrected z-score falls from 0.0624 to -2.02.

Going from UUCUCACUCAUGUUGCCUC against ZNF768 to UACGGUCACUGAUAGUUGG against CYP17A1, the seed-corrected z-score falls from 0.198 to -0.42.

Compared with UACCGGAAAGACAAGAUAG against CRYBG3, UGUAGCUGAAGAAUAUUCC against ZBTB24 is lower in seed-corrected z-score: 0.146 for the first, -2.4 for the second.

UCUUAUUGAAAAUCUCAGC against NR1H4 gave a seed-corrected z-score of 0.518.
